Consider 40 molecules from PubChem BioAssay (EPA / NIEHS).

Structures are written as SMILES. Results filed as inconclusive are left out. Activity calls are given as the source filed them. How the source made its calls: active means hit-call score of the fitted dose curve at least 0.9, where 1 is the maximum; inconclusive means response in the unintended direction; inactive means score below 0.9.

human RAR-related Orphan Receptor gamma (RORg), RORC (gene 6097), sequence (P51449 whole entry, looked up): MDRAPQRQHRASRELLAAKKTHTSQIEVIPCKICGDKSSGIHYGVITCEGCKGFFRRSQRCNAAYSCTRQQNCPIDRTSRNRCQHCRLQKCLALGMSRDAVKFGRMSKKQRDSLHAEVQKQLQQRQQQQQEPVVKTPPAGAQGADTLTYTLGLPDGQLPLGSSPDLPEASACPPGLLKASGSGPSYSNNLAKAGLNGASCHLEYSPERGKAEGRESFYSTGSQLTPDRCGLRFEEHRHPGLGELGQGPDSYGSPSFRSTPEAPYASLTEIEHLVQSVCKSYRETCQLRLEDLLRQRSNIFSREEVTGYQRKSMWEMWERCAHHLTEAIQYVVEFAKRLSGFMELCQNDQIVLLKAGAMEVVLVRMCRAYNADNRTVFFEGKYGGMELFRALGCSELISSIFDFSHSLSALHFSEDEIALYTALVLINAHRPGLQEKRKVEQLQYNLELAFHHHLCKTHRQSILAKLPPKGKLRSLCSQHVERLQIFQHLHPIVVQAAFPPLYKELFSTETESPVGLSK

The assay concerns the target human RAR-related Orphan Receptor gamma (RORg), RORC (gene 6097) (UniProt P51449). Kind of assay: ATG_RORg_TRANS: Attagene TRANS-FACTORIAL HepG2 Assay for human RAR-related Orphan Receptor gamma (RORg) (AID 2283011). How it is done: ATG_TRANS is a cell-based, multiplexed-readout assay that uses HepG2, a human liver cell line, with measurements taken at 24 hours after chemical dosing in a 24-well plate.ATG_RORg_TRANS is one of 30 assay component(s) measured or calculated from the ATG_TRANS assay. It is designed to make measurements of mRNA induction, a form of inducible reporter, as detected with fluorescence intensity signals by Reverse transcription polymerase chain reaction (RT-PCR) and Capillary electrophoresis technology.Data from the assay component ATG_RORg_TRANS was analyzed into 1 assay endpoint. This assay endpoint, ATG_RORg_TRANS, was analyzed in the positive analysis fitting direction relative to DMSO as the negative control and baseline of activity. Using a type of inducible reporter, measures of mRNA for gain-of-signal activity can be used to understand the reporter gene at the transcription factor-level as they relate to the gene RORC. Furthermore, this assay endpoint can be referred to as a primary readout, because this assay has produced multiple assay endpoints where this one serves a reporter gene function. To generalize the intended target to other relatable targets, this assay endpoint is annotated to the nuclear receptor intended target family, where the subfamily is orphan.
Human liver HepG2 cells are transiently transfected with multiple reporter transcription units (MRTUs) in 6-well plates using FuGene 6 reagent (Roche; 3 ml FuGene/1 mg DNA). The MRTU constructs are regulated by a cis-regulating element (promoter). […] A major difference between the CIS and TRANS system is that in CIS activities of endogenous TFs are measured, whereas the TRANS assay evaluates changes in activities of exogenous, chimeric NR-Gal4 proteins. […] At the end of 24 hour incubation, total RNA was isolated using TriZol reagent (Invitrogen). The isolated RNA is then reverse-transcribed using oligo(dT) primer and Mo-MLV reverse transcriptase (Invitrogen) with DNAse I (Ambion) treatment for 30 min. The one-tenth of the produced cDNA was amplified by PCR using Taq DNA polymerase (Invitrogen) and two reporter sequence-specific primers. The PCR products were fluorescently labeled by primer extension with 6-arboxyfluorescein (6-FAM) 5'-labeled reporter sequence-specific primer (2 min at 95 C, 20 s at 68 C and 10 min at 72 C) and these products were digested with 5U of HpaI (New England Biolabs) for 2h at 37 C. The fragments were purified using Qiaquick PCR columns (Qiagen), analyzed on an ABI 3130xL genetic analyzer (Applied Biosystems) with peak positions identified by using a set of X-rhodamine (ROX)-labeled MapMarker1000 molecular weight standards (BioVentures). The raw capillary electrophoresis data was processed using Attagraph software (Attagene).
On to `N#Cc1ccc(O)cc1`, for which the result was inactive.

Turning to `Nc1ccc(Sc2ccc(N)cc2)cc1`, the result was inactive.

Turning to `CCCCOCCOP(=O)(OCCOCCCC)OCCOCCCC`, the result was inactive.

With `OCC1CO1` (stereo not given), the outcome was inactive.

Take `CCNc1nc(Cl)nc(NC(C)(C)C)n1`: the molecule was classed as inactive.

In the case of `c1cc2c3c(cccc3c1)CC2`, the outcome was inactive.

As to `Nc1ccc2ccccc2c1`, the result was inactive.

With `CC(=O)c1ccc(-c2ccccc2)cc1`, the result was inactive.

Regarding `N#C/C=C/c1ccccc1`, the call was inactive.

Turning to `CC(C)Nc1ccc(Nc2ccccc2)cc1`, the result was inactive.

In the case of `NNC(N)=S`, the outcome was inactive.

Regarding `O=c1[nH]c2ccccc2c(=O)o1`, the result was inactive.

For the molecule `CC(O)C#N` (stereo not given), the call was inactive.

Consider `Cc1ccc(N)cc1N`, for which the result was inactive.

As for `COP(N)(=S)OC`, the result was inactive.

As to `Nc1ccc(Cl)cc1`, the molecule was called inactive.

Regarding `O=C(O)C(Cl)Cl`, the result was inactive.

Consider `CCOP(=S)(OCC)SCn1nnc2ccccc2c1=O`, for which the outcome was inactive.

Take `c1ccc(OP(Oc2ccccc2)Oc2ccccc2)cc1`: the molecule was called inactive.

Regarding `OCC(F)(F)OC(F)(F)C(F)(F)OC(F)(F)C(F)(F)OC(F)(F)F`, the result was inactive.

For `O=C(O)C(F)(F)OC(F)(F)C(F)(F)OC(F)(F)F`, the molecule was classed as inactive.

Take `Nc1cc2c3c(c1)C(c1ccccc1)=N[C@@H](NC(=O)c1cccnc1)C(=O)N3CC2`: the molecule was called inactive.

Regarding `NC(=O)C(F)(F)C(F)(F)F`, the outcome was inactive.

Turning to `CCOC(=O)c1ccccc1N`, the result was inactive.

For the molecule `CCCCC(CC)COC(=O)c1c(Br)c(Br)c(Br)c(Br)c1C(=O)OCC(CC)CCCC` (stereo not given), the result was inactive.

Consider `O=C(O)C(F)(F)C(F)(F)C(=O)O`, for which the outcome was inactive.

As for `COC(=O)C(F)(F)C(F)(F)OC(F)(C(F)(F)F)C(F)(F)OC(F)=C(F)F` (stereo not given), the molecule was called inactive.

For the molecule `O=NN1CCCC1`, the result was inactive.

Regarding `CCOP(=O)(O)C(N)=O`, the molecule was called inactive.

On to `CCOC(=O)c1ccccc1C(=O)OCC`, for which the outcome was inactive.

For the molecule `Cc1cccc(N)c1`, the molecule was classed as inactive.

As to `N#Cc1cc([N+](=O)[O-])ccc1N`, the call was inactive.

With `[N-]=[N+]=[N-]`, the molecule was called inactive.

For the molecule `O=P1(N(CCCl)CCCl)NCCCO1` (stereo not given), the call was inactive.

As to `O=C(O)C(F)(OC(F)(F)C(F)(F)C(F)(F)F)C(F)(F)F` (stereo not given), the result was inactive.

As for `CCN(CC)C1CCCCC1`, the molecule was classed as inactive.

For the molecule `CCCCN(CC)C(=O)SCCC`, the outcome was inactive.

Take `ClC(Cl)c1ccccc1`: the outcome was inactive.

For `O=C(O)CF`, the molecule was classed as inactive.

As to `CC(Cl)(Cl)C(=O)O`, the molecule was called inactive.
